Hit rate of the full screen: of about 48,000 compounds, about 1,200 (2.5%) were called active. Inconclusive results (about 2%) are left out.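 The calls were made as follows: active = activation of at least 60% and not above a set upper limit (about 1 call in 100 departs from these limits); inconclusive = activation of 40% to 60%, or above that upper limit; inactive = activation under 40%.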 The list comes from a sample in which actives are over-represented; it also holds similar structures and randomly drawn compounds.
Molecular target: Probable G-protein coupled receptor 32 (Homo sapiens) (UniProt O75388)
Assay: qHTS for Agonists of Human Resolvin D1 Receptor DRV1; also: 0% is about no effect
Details: CHO-K1 GPR32 beta-arrestin PathHunter luminescence, 90 min; at 76.9 µM; stronger effect = higher value; zero percent set by DMSO-only wells
How it was run: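 Readings come from a cell-based beta-arrestin complementation format: CHO-K1 GPR32 stable cells (2,500/well) treated 90 min with compounds, then beta-Gal substrate added for 1 h before chemiluminescence imaging.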

Probable G-protein coupled receptor 32 (Homo sapiens), sequence (O75388 whole entry, looked up): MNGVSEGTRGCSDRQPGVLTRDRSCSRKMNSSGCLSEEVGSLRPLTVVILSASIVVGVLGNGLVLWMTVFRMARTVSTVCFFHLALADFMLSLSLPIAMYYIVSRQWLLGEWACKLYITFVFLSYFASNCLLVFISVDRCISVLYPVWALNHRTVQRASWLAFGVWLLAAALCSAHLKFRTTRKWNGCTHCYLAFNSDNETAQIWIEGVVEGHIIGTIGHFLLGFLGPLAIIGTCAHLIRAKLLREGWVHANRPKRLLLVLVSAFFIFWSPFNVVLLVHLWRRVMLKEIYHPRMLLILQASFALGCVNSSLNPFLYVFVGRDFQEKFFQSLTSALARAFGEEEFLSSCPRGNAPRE

| SMILES | activation |
| --- | --- |
| COc1cccc(NC(=O)Nc2ccc3c(c2)N(C)C(=O)c2ccccc2S3)c1 | 4.16% (inactive) |
| CCCOC(=O)c1c(NC(=O)c2cc3nc(-c4ccc(OC)cc4)cc(C(F)(F)F)n3n2)sc2c1CCCC2 | 16% (inactive) |
| COc1ccc(Cl)cc1NC(=O)NCC1CCN(Cc2ccccc2F)CC1 | -10.4% (inactive) |
| Cc1cc2nc(-c3ccc(NC(=O)c4cc5ccccc5o4)cc3)oc2cc1C | -3.47% (inactive) |
| CCC(=O)N1CCc2cc(Br)cc(S(=O)(=O)NCc3ccc(Cl)cc3)c21 | 19.3% (inactive) |
| Cc1oc2ccc(O)c(CN3CCC(C)CC3)c2c1C(=O)Nc1ccccc1 | 17.2% (inactive) |
| CCN(CCCNC(=O)CSc1cc(=O)n(C)c2cc(Cl)ccc12)c1cccc(C)c1 | 3.23% (inactive) |
| Oc1c(C(c2ccc(F)cc2)N2CCN(Cc3ccccc3)CC2)sc2nc(-c3ccco3)nn12 (centres undefined) | 64.8% (active) |
| CCn1cc(C(=O)NCc2ccc(C)cc2)c(=O)c2cc(S(=O)(=O)N3CCc4ccccc4C3)ccc21 | 70.1% (active) |
| CCOc1cc(C2c3c(-c4ccc(Br)cc4)n[nH]c3C(=O)N2c2ccc(Cl)cc2)ccc1O (centres undefined) | 85.1% (active) |
| COc1ccccc1-c1cc2nc(C)c(CCC(=O)O)c(C)n2n1 | -0.841% (inactive) |
| COc1cc(OC)cc(C(=O)Nc2ccc3nc(Nc4cccc(C(F)(F)F)c4)cc(C)c3c2)c1 | -9.34% (inactive) |
| COc1cccc(NC(=O)c2csnn2)c1 | 10.9% (inactive) |
| CCN(CCCNC(=O)c1cc2cc3cc(OC)ccc3nc2s1)c1ccccc1 | -15.5% (inactive) |
| CC(=O)c1ccc(S(=O)(=O)N2CCC(Oc3ccc(-n4cnnn4)cc3)CC2)cc1 | -8.41% (inactive) |
| CC(C)c1ccc(NC(=O)c2ccc3c(O)c(S(=O)(=O)c4ccccc4)c(=O)[nH]c3c2)cc1 | -0.853% (inactive) |
| CCc1cccc(NC(=O)c2cc(-c3ccccc3)n[nH]2)c1 | -0.275% (inactive) |
| Oc1c(C(c2ccccc2Cl)N2CCOCC2)sc2nc(-c3ccco3)nn12 (centres undefined) | -11.9% (inactive) |
| Cc1cccc(NC(=O)C2CCCN2S(=O)(=O)c2cccc3nsnc23)c1C (centres undefined) | 8.79% (inactive) |
| O=C(NCCc1ccccc1)c1ccc2c(c1)N(Cc1ccccc1)C(=O)c1ccccc1S2(=O)=O | 92.4% (active) |
| Cc1ccsc1CN(C(=O)c1oc2ccc(Br)cc2c1C)C1CCS(=O)(=O)C1 (centres undefined) | -26.5% (inactive) |
| Cc1ccc(NC(=O)CSc2nc3c([nH]c4ccccc43)c(=O)n2-c2ccccc2)cc1Cl | -26.8% (inactive) |
| CCc1ccccc1NC(=O)N1CCN(C(=O)c2nsc3ccccc23)CC1 | -15.9% (inactive) |
| O=C(CSc1ncc(CO)n1Cc1ccc(Cl)cc1)NCc1ccc(F)cc1 | 39.5% (inactive) |
| Cc1cc(F)ccc1NS(=O)(=O)c1ccc(-n2cccn2)cc1 | 106% (active) |
| Cc1ccc(OCC(=O)Nc2ccc(OCc3cc(=O)n4c(C)csc4n3)cc2)cc1C | -16.1% (inactive) |
| CCCS(=O)(=O)c1ncc(Cl)c(C(=O)Nc2scc(-c3ccccc3)c2C(=O)OCC)n1 | 97.2% (active) |

| SMILES | activation |
| --- | --- |
| Cc1c(NC(=O)Nc2ccc(F)c(Cl)c2)c(=O)n(-c2ccccc2)n1C | -8.62% (inactive) |
| O=C(Nc1nnc(C2CC(=O)N(c3ccc(Cl)cc3)C2)s1)c1ccco1 (centres undefined) | -14.5% (inactive) |
| Cc1[nH]c2ccccc2c1C(c1ccccc1)c1cccs1 (centres undefined) | 73.6% (active) |
| CCCCN(C)CCCNC(=O)CN1N=C(c2ccc(OC)cc2)CCC1=O | 11.3% (inactive) |
| CCOC(=O)c1c(NC(=O)/C(C#N)=C/c2ccccc2)sc2c1CCC2 | 13.3% (inactive) |
| COc1ccc(CNC(=O)Cc2coc3ccc(C(C)C)cc23)cc1 | -15.8% (inactive) |
| O=C(O)CCCc1ccccc1 | 6.7% (inactive) |
| COc1cccc(CNC(=O)CN2C(=O)CCc3cc(S(=O)(=O)N4CCOCC4)ccc32)c1 | 0% (inactive) |
| CN(Cc1ccco1)S(=O)(=O)c1nnc(NC(=O)c2ccccc2)s1 | 18.1% (inactive) |
| Cc1ccccc1C(=O)Nc1nnc(S(=O)(=O)N(C)c2ccc(Cl)cc2)s1 | 8.7% (inactive) |
| Cc1ccc(C(=O)Nc2ccccc2F)cc1S(=O)(=O)N1CCOCC1 | 2.32% (inactive) |
| CCC(C(=O)OCCN(CC)CC)c1ccccc1 (centres undefined) | 1.87% (inactive) |
| Cc1cccc(-n2ncc(C(=O)N3CCc4ccccc4C3)c2C2CCN(C(=O)OC(C)(C)C)CC2)c1 | -17.8% (inactive) |
| O=C(CN1c2ccccc2S(=O)(=O)c2ccccc21)Nc1cccc(C(F)(F)F)c1 | 1.8% (inactive) |
| CCCn1ccc2c(OCC(=O)NCc3ccc(F)cc3)cccc2c1=O | 76.6% (active) |
| CCC(=O)N1CCc2cc(S(=O)(=O)NC(C(=O)NCCc3ccc(C)cc3)C(C)C)ccc21 (centres undefined) | -8.05% (inactive) |
| CC(C)NC(=O)c1nn(-c2ccccc2F)nc1CO | -8.71% (inactive) |
| Cc1ccc(NC(=O)Cn2c(=O)n(-c3ccccc3)c(=O)c3c4c(sc32)CCCC4)cc1 | -1.44% (inactive) |
| COc1cccc(C(=O)Nc2nnc(S(=O)(=O)N3CCOCC3)s2)c1 | 69.6% (active) |
| Cc1ccc(-n2c(=O)c3cccnc3n2CC(=O)Nc2ccccc2C(F)(F)F)cc1C | -16.8% (inactive) |
| CCOC(=O)N1CCc2c(sc3c2c(=O)n(-c2ccc(CC)cc2)c(=O)n3C)C1 | -6.72% (inactive) |
| COC(=O)c1ccc(NC(=O)CCc2c(C)nc3c(c(C)nn3-c3ccc(C)cc3)c2C)cc1 | -18.2% (inactive) |
| COCCCNC(=O)C1CCC(CNS(=O)(=O)c2ccc(OC)cc2)CC1 (centres undefined) | -7.55% (inactive) |
| O=C(c1ccc2c(c1)N(Cc1ccccc1)C(=O)c1ccccc1S2(=O)=O)N1CCC(Cc2ccccc2)CC1 | -8.72% (inactive) |
| CC(C)(C)C1CCc2c(sc(NC(=O)c3ccccc3F)c2C(=O)N2CCCCC2)C1 (centres undefined) | -35.6% (inactive) |
| COc1cccc(NC(=O)CSc2cc(=O)n(C)c3ccc(Cl)cc23)c1 | 66.2% (active) |
| CCOc1ccc(NC(=O)c2cnn(-c3ccccc3)c2-n2cccc2)cc1 | -6.74% (inactive) |

From PubChem BioAssay AID1346428 (National Center for Advancing Translational Sciences (NCATS), 2018)
